Measurements: the supplement of paper PMC10849652
Targets with a hit are over-represented here; the source holds about 7,900 in all. About 0.6% of all pairs of compound and target were hits.

Tests used:
Test in all cases: log2 fold change, soluble protein after heating vs DMSO (PISA); higher = thermal stabilisation; K562 cells, 10 uM, 30 min; active = over 0.2 and 3.5 SD of the protein, either way, in both replicates (recomputed)
[1] = compound: NC(=O)Nc1cc(-c2cccc(F)c2)sc1C(=O)N[C@H]1CCCNC1
Summary of the method: (§1)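 Thermal stability values are relative to control samples and come from duplicates. They are expressed as log2 fold changes. For measurement, K562 cells (2×10^6 cells/mL) received 10 μM compound for 30 min, and aliquots were heated for 3 min over 48°C-58°C, pooled, and extracted at 4°C in PBS with 0.5% NP-40. Soluble protein, the supernatant after 21,000xg for 90 min, was quantified by TMTpro 16plex LC-MS/MS with equalised channel sums.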

[2] = compound: NC(=O)c1cnc(N[C@@H]2CCCC[C@@H]2N)nc1Nc1cccc(-n2nccn2)c1
Summary of the method: as §1

[3] = compound: NC1(c2ccc(-c3nc4ccn5c(=O)[nH]nc5c4cc3-c3ccccc3)cc2)CCC1
Summary of the method: as §1

[4] = compound: NCC(=O)Nc1ccc(-n2nc(C(F)(F)F)cc2-c2ccc3c(ccc4ccccc43)c2)cc1
Summary of the method: as §1

entinostat = compound: Nc1ccccc1NC(=O)c1ccc(CNC(=O)OCc2cccnc2)cc1 [entinostat]
Summary of the method: as §1

vorinostat = compound: O=C(CCCCCCC(=O)Nc1ccccc1)NO [vorinostat]
Summary of the method: as §1

citarinostat = compound: O=C(CCCCCCNC(=O)c1cnc(N(c2ccccc2)c2ccccc2Cl)nc1)NO [citarinostat]
Summary of the method: as §1

silmitasertib = compound: O=C(O)c1ccc2c(c1)nc(Nc1cccc(Cl)c1)c1ccncc12 [silmitasertib]
Summary of the method: as §1

[5] = compound: O=C1NC(=O)C(c2cnc3ccccn23)=C1c1cn2c3c(cc(F)cc13)CN(C(=O)N1CCCCC1)CC2
Summary of the method: as §1

[6] = compound: c1cc(OCCN2CCCCC2)cc(-c2n[nH]c3ccc(-c4nnc[nH]4)cc23)c1
Summary of the method: as §1

entospletinib = compound: c1cn2cc(-c3ccc4cn[nH]c4c3)nc(Nc3ccc(N4CCOCC4)cc3)c2n1 [entospletinib]
Summary of the method: as §1

Measured: log2 fold change

STX17 (UniProt P56962)
inactive: [1] 0.027 | [2] -0.073 | [3] -0.096 | [4] 0.126 | entinostat -0.001 | vorinostat -0.02 | citarinostat 0.254 | silmitasertib 0.087 | [5] -0.026 | [6] -0.059 | entospletinib -0.071

SUCLG1 (UniProt P53597)
Chain of UniProt P53597 (P53597 whole entry, looked up): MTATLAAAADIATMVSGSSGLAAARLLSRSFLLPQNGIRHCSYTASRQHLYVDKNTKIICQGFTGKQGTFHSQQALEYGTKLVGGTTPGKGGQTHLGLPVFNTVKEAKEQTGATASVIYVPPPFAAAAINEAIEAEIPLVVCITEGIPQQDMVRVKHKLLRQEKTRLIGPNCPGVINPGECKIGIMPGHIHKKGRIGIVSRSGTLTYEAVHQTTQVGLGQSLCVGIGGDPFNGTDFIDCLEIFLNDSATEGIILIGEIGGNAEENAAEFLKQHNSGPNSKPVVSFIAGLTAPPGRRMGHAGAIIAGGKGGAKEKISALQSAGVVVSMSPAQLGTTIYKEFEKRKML
inactive: [1] -0.037 | [2] -0.077 | [3] -0.106 | [4] -0.059 | entinostat 0.012 | vorinostat 0 | citarinostat 0.043 | silmitasertib -0.037 | [5] -0.073 | [6] -0.049 | entospletinib -0.041

TGFBRAP1 (UniProt Q8WUH2)
inactive: [1] 0.065 | [2] -0.03 | [3] -0.209 | [4] -0.006 | entinostat -0.013 | vorinostat 0.256 | citarinostat -0.367 | silmitasertib 0.056 | [5] 0.069 | [6] 0.013 | entospletinib 0.056

STARD9 (UniProt Q9P2P6)
inactive: [1] -0.179 | [2] -0.029 | [3] 0.058 | [4] 0.073 | entinostat 0.007 | vorinostat 0 | citarinostat -0.026 | silmitasertib 0.025 | [5] -0.048 | [6] 0.028 | entospletinib -0.059

STK38L (UniProt Q9Y2H1)
inactive: [1] -0.046 | [2] -0.015 | [3] -0.117 | [4] 0.078 | entinostat 0.109 | vorinostat 0.02 | citarinostat 0.036 | silmitasertib 0.101 | [5] -0.078 | [6] 0.05 | entospletinib 0.083

TGFBI (UniProt Q15582)
inactive: [1] -0.037 | [2] -0.136 | [3] -0.116 | [4] -0.116 | entinostat 0.056 | vorinostat 0.309 | citarinostat -0.056 | silmitasertib 0.114 | [5] -0.01 | [6] 0.202 | entospletinib 0.063

SNX9 (UniProt Q9Y5X1)
inactive: [1] -0.013 | [2] -0.022 | [3] -0.102 | [4] -0.055 | entinostat 0.037 | vorinostat 0.058 | citarinostat 0.024 | silmitasertib 0.033 | [5] -0.065 | [6] -0.067 | entospletinib -0.01

THYN1 (UniProt Q9P016)
inactive: [1] 0 | [2] -0.011 | [3] -0.048 | [4] -0.103 | entinostat -0.004 | vorinostat 0.011 | citarinostat 0.008 | silmitasertib -0.011 | [5] -0.022 | [6] -0.034 | entospletinib 0.011

STXBP5 (UniProt Q5T5C0)
Chain of UniProt Q5T5C0 (Q5T5C0 whole entry, looked up): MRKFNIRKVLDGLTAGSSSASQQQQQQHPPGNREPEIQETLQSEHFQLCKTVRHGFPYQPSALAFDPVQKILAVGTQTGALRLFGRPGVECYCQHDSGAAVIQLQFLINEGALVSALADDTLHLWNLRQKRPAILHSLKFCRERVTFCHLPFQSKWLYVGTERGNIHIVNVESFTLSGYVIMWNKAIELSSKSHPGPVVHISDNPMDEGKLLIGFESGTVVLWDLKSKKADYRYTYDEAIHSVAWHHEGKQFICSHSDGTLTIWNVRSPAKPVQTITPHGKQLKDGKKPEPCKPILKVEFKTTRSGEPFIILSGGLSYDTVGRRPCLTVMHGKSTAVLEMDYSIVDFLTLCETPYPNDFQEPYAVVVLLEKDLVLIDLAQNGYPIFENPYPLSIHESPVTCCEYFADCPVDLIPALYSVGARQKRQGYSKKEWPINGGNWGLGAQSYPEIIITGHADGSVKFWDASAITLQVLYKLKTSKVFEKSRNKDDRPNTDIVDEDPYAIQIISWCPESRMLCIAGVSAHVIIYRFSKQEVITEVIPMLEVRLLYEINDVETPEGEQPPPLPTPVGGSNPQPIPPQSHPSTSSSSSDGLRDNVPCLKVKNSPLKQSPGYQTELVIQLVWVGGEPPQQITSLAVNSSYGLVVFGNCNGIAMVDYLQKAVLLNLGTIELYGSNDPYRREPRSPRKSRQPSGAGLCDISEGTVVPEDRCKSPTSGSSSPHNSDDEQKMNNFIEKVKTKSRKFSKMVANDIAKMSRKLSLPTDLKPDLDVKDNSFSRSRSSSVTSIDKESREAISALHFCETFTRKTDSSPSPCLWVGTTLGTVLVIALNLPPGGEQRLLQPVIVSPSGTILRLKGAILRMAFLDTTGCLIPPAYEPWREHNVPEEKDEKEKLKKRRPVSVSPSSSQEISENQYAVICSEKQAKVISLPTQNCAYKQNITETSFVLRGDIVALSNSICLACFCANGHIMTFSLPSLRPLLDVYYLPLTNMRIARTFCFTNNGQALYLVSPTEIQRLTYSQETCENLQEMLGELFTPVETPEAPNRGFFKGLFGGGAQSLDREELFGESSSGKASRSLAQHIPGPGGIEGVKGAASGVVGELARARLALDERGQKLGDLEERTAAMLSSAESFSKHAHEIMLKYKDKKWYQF
inactive: [1] 0.006 | [2] -0.022 | [3] -0.145 | [4] -0.033 | entinostat -0.011 | vorinostat 0.004 | citarinostat 0.024 | silmitasertib 0.041 | [5] -0.04 | [6] -0.003 | entospletinib 0.01

SSB (UniProt P05455)
inactive: [1] -0.018 | [2] -0.181 | [3] -0.01 | [4] -0.091 | entinostat 0.039 | vorinostat 0.085 | citarinostat 0.02 | silmitasertib -0.035 | [5] -0.089 | [6] -0.085 | entospletinib -0.051

SNW1 (UniProt Q13573)
inactive: [1] 0.034 | [2] 0.019 | [3] 0.017 | [4] 0.02 | entinostat -0.056 | vorinostat -0.044 | citarinostat -0.019 | silmitasertib 0.062 | [5] 0.05 | [6] -0.05 | entospletinib 0.087

TLK2 isoform 2 (UniProt Q86UE8)
inactive: [1] -0.059 | [2] 0.049 | [3] -0.042 | [4] -0.037 | entinostat 0.036 | vorinostat 0.1 | citarinostat 0.016 | silmitasertib 0.034 | [5] -0.026 | [6] -0.052 | entospletinib 0.03

SUN2 (UniProt Q9UH99)
inactive: [1] 0.002 | [2] 0.011 | [3] -0.054 | [4] -0.03 | entinostat 0.054 | vorinostat 0.018 | citarinostat 0.019 | silmitasertib 0.007 | [5] 0.097 | [6] -0.087 | entospletinib 0

TCERG1 (UniProt O14776)
inactive: [1] -0.026 | [2] -0.075 | [3] -0.123 | [4] -0.112 | entinostat 0.159 | vorinostat 0.129 | citarinostat 0.129 | silmitasertib 0.022 | [5] -0.153 | [6] 0 | entospletinib -0.043

SLC25A39 (UniProt Q9BZJ4)
inactive: [1] 0.059 | [2] -0.183 | [3] -0.345 | [4] -0.105 | entinostat 0.061 | vorinostat -0.05 | citarinostat -0.015 | silmitasertib 0.023 | [5] 0.073 | [6] 0.223 | entospletinib -0.045

SYNE1 (UniProt Q8NF91)
inactive: [1] -0.006 | [2] -0.031 | [3] -0.008 | [4] 0.04 | entinostat -0.027 | vorinostat 0.114 | citarinostat 0.106 | silmitasertib -0.03 | [5] -0.244 | [6] 0.006 | entospletinib -0.141

TMBIM1 (UniProt Q969X1)
Chain of UniProt Q969X1 (Q969X1 whole entry, looked up): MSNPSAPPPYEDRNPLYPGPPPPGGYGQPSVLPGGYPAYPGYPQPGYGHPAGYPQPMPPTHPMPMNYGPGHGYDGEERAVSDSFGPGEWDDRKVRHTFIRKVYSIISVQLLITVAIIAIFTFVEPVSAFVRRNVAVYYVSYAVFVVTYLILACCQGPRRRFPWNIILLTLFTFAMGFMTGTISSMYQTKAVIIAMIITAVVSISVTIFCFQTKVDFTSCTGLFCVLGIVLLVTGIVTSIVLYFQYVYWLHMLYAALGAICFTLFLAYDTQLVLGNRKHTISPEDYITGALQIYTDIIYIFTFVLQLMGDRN
inactive: [1] 0.079 | [2] -0.229 | [3] -0.008 | [4] -0.259 | entinostat 0.062 | vorinostat -0.034 | citarinostat -0.208 | silmitasertib 0.067 | [5] -0.149 | [6] 0.021 | entospletinib -0.019

SMC5 (UniProt Q8IY18)
inactive: [1] 0.057 | [2] -0.034 | [3] -0.083 | [4] -0.051 | entinostat -0.033 | vorinostat 0.017 | citarinostat -0.021 | silmitasertib 0.052 | [5] -0.1 | [6] -0.051 | entospletinib 0.016

SRPRB (UniProt Q9Y5M8)
inactive: [1] 0.048 | [2] 0.028 | [3] -0.056 | [4] -0.038 | entinostat 0.045 | vorinostat 0.029 | citarinostat 0.029 | silmitasertib -0.007 | [5] -0.014 | [6] 0.045 | entospletinib -0.052

SLC27A4 (UniProt Q6P1M0)
Chain of UniProt Q6P1M0 (Q6P1M0 whole entry, looked up): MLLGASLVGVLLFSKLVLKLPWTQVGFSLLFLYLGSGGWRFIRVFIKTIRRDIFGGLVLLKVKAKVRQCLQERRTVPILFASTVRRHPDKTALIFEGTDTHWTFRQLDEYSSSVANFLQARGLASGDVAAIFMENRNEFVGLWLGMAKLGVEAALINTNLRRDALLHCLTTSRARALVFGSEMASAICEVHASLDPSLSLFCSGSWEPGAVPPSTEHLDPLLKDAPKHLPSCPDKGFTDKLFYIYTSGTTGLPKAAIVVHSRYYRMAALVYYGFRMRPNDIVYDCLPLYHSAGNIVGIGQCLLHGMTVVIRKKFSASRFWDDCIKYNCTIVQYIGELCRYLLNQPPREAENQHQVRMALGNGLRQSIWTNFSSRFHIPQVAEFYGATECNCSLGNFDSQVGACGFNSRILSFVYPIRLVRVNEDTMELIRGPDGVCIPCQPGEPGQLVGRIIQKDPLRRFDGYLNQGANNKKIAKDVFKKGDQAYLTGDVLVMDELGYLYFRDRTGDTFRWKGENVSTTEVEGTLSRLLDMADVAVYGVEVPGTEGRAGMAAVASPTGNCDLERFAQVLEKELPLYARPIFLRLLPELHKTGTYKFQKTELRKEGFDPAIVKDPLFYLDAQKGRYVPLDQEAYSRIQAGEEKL
inactive: [1] -0.086 | [2] -0.043 | [3] -0.034 | [4] 0.016 | entinostat -0.024 | vorinostat 0 | citarinostat 0.043 | silmitasertib 0.022 | [5] -0.073 | [6] -0.1 | entospletinib -0.027

THADA (UniProt Q6YHU6)
Chain of UniProt Q6YHU6 (Q6YHU6 whole entry, looked up): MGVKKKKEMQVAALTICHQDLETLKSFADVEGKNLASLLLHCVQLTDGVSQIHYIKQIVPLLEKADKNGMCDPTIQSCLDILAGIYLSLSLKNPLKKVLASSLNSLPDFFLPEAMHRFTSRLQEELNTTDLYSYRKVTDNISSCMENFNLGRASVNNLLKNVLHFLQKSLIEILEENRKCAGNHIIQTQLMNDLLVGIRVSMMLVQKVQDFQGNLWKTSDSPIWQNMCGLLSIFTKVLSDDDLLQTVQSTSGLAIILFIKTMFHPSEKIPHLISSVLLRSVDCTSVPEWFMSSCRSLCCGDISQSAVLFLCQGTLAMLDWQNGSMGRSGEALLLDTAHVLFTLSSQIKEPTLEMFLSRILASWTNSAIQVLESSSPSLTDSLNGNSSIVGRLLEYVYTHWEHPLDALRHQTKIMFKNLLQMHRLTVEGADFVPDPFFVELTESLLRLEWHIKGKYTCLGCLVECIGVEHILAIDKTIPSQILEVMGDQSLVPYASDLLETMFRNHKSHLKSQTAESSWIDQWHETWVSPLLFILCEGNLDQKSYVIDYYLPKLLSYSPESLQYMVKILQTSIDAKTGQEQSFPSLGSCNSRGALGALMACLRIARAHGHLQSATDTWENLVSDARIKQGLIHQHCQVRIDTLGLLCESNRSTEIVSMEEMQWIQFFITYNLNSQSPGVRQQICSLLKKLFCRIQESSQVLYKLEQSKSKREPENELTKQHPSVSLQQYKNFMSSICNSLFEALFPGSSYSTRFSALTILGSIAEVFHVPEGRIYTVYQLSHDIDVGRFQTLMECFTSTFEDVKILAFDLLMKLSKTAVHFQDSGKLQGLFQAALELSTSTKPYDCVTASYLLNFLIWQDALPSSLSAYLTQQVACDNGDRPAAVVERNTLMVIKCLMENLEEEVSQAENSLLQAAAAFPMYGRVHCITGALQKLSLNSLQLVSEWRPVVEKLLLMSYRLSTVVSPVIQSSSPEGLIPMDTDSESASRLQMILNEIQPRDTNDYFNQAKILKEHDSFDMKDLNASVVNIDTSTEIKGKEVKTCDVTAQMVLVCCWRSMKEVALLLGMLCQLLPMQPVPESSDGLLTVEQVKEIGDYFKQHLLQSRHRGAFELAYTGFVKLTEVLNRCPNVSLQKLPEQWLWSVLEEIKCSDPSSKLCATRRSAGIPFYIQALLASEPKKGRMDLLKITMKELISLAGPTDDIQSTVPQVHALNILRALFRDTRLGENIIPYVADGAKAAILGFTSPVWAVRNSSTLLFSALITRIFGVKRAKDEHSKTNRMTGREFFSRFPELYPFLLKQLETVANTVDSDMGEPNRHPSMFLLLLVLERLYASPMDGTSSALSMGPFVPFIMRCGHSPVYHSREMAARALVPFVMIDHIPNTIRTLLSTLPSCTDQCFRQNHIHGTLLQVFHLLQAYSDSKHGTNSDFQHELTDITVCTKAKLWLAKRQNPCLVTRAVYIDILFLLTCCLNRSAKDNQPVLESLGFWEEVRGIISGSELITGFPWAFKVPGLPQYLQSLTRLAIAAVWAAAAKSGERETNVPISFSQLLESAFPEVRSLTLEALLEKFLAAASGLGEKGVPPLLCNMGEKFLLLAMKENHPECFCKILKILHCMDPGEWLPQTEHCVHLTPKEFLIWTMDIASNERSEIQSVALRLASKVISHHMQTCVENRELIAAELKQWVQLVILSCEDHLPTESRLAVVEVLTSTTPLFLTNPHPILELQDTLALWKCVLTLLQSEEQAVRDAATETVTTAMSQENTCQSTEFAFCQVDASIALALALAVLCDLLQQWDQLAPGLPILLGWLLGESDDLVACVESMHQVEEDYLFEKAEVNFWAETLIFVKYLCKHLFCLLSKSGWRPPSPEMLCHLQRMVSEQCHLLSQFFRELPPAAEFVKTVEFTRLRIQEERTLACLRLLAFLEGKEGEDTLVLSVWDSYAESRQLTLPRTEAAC
inactive: [1] 0.004 | [2] -0.085 | [3] -0.147 | [4] -0.082 | entinostat 0.014 | vorinostat -0.001 | citarinostat 0.121 | silmitasertib -0.061 | [5] -0.025 | [6] -0.013 | entospletinib 0.004

SSX2 (UniProt Q16385)
Chain of UniProt Q16385 (Q16385 whole entry, looked up): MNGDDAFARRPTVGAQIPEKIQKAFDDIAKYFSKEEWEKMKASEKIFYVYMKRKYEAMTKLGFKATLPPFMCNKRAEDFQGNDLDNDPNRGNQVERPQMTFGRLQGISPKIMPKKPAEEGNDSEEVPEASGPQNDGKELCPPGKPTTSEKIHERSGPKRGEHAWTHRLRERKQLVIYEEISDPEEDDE
inactive: [1] -0.049 | [2] -0.094 | [3] -0.02 | [4] -0.057 | entinostat -0.054 | vorinostat -0.022 | citarinostat -0.025 | silmitasertib 0.011 | [5] -0.098 | [6] 0.033 | entospletinib 0.041

STAT5B (UniProt P51692)
inactive: [1] -0.027 | [2] -0.022 | [3] -0.207 | [4] -0.129 | entinostat 0.282 | vorinostat 0.18 | citarinostat 0.15 | silmitasertib 0.043 | [5] 0.045 | [6] 0.024 | entospletinib -0.053

SRSF11 (UniProt Q05519)
Chain of UniProt Q05519 (Q05519 whole entry, looked up): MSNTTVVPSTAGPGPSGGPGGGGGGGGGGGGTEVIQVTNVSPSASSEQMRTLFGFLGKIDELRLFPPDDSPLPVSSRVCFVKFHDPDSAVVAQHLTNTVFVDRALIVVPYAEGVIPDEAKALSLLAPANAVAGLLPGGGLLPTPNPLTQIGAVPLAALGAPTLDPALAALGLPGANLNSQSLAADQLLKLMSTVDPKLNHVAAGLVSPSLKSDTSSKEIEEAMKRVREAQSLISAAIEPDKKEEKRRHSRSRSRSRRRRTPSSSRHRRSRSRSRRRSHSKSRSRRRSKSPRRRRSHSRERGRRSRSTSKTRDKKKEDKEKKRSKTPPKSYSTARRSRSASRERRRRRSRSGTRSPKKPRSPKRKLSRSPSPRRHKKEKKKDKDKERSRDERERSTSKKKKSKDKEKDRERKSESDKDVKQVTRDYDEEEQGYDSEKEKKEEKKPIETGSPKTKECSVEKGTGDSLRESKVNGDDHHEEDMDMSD
inactive: [1] -0.183 | [2] -0.032 | [3] -0.063 | [4] -0.074 | entinostat 0.018 | vorinostat 0.06 | citarinostat 0.046 | silmitasertib -0.099 | [5] 0.037 | [6] -0.038 | entospletinib 0

SLC30A7 (UniProt Q8NEW0)
inactive: [1] -0.035 | [2] 0.013 | [3] -0.276 | [4] -0.178 | entinostat 0.024 | vorinostat -0.024 | citarinostat -0.028 | silmitasertib 0.039 | [5] 0.025 | [6] -0.032 | entospletinib -0.201

SYMPK (UniProt Q92797)
inactive: [1] -0.018 | [2] 0.012 | [3] -0.287 | [4] -0.08 | entinostat 0.025 | vorinostat 0.11 | citarinostat 0.051 | silmitasertib 0.167 | [5] 0.033 | [6] -0.037 | entospletinib -0.015

TBCD (UniProt Q9BTW9)
inactive: [1] 0.003 | [2] -0.057 | [3] -0.146 | [4] -0.03 | entinostat 0.03 | vorinostat -0.013 | citarinostat 0.028 | silmitasertib 0.039 | [5] -0.001 | [6] -0.063 | entospletinib -0.03

SRP72 (UniProt O76094)
inactive: [1] -0.088 | [2] -0.054 | [3] -0.082 | [4] -0.128 | entinostat 0.069 | vorinostat 0.103 | citarinostat 0.095 | silmitasertib 0.042 | [5] 0.105 | [6] -0.129 | entospletinib 0.052
